Source: the supplement of paper PMC6555819

Experiments:
Experiment in all cases: PBM binding z-score (relative to random genomic background probes); higher = stronger binding; sequences stand for … in GC…GCGATTGACAGCGTAGAATGAAGG
[1] = test system: FXR:RXRa (NR concentration 270 nM, RXRa partner concentration 90 nM)
How it was run: (§1)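 Antibodies against each partner of ligand-free nuclear receptor dimers (one per run) detected binding on custom Agilent 4×180K protein-binding microarrays after 1 h incubation. The double-stranded probes had 34-nt variable regions carrying direct-repeat seeds, single-nucleotide variants, half-site ablations and random human genomic background sequences. Binding z-scores, from regression-normalized fluorescence, use the random background probes as reference.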

[2] = test system: LXRa:RXRa (NR concentration 270 nM, RXRa partner concentration 90 nM)
How it was run: as §1

[3] = test system: LXRa homodimer (NR concentration 270 nM)
How it was run: as §1

[4] = test system: LXRb:RXRa (NR concentration 270 nM, RXRa partner concentration 90 nM)
How it was run: as §1

[5] = test system: LXRb homodimer (NR concentration 270 nM)
How it was run: as §1

[6] = test system: PPARa:RXRa (NR concentration 270 nM, RXRa partner concentration 90 nM)
How it was run: as §1

[7] = test system: PPARg:RXRa (NR concentration 180 nM, RXRa partner concentration 90 nM)
How it was run: as §1

[8] = test system: PPARg:RXRa 270nM:90nM, anti-RXR (NR concentration 270 nM, RXRa partner concentration 90 nM)
How it was run: as §1

[9] = test system: PPARg:RXRa 30nM:10nM, anti-RXR (NR concentration 30 nM, RXRa partner concentration 10 nM)
How it was run: as §1

[10] = test system: PPARg:RXRa 90nM:30nM, anti-RXR (NR concentration 90 nM, RXRa partner concentration 30 nM)
How it was run: as §1

[11] = test system: PPARg:RXRa DBDmut IVT, anti-RXR (DBD mutation: RXRa K156A/R161A, NR concentration 270 nM, RXRa partner concentration 90 nM)
How it was run: as §1

[12] = test system: PPARg:RXRa IVT, anti-PPARg (NR concentration 270 nM, RXRa partner concentration 90 nM)
How it was run: as §1

[13] = test system: PPARg DBDmut:RXRa IVT, anti-PPARg (DBD mutation: PPARg1 K132A/R137A, NR concentration 270 nM, RXRa partner concentration 90 nM)
How it was run: as §1

[14] = test system: PPARg DBDmut IVT, anti-PPARg (DBD mutation: PPARg1 K132A/R137A, NR concentration 270 nM)
How it was run: as §1

[15] = test system: PPARg homodimer (NR concentration 180 nM)
How it was run: as §1

[16] = test system: PXR:RXRa (NR concentration 270 nM, RXRa partner concentration 90 nM)
How it was run: as §1

[17] = test system: PXR homodimer (NR concentration 270 nM)
How it was run: as §1

[18] = test system: RARa:RXR (NR concentration 270 nM, RXRa partner concentration 90 nM)
How it was run: as §1

[19] = test system: RARa homodimer (NR concentration 270 nM)
How it was run: as §1

[20] = test system: RARb:RXRa (NR concentration 270 nM, RXRa partner concentration 90 nM)
How it was run: as §1

Sequence	PBM binding z-score [1]	PBM binding z-score [2]	PBM binding z-score [3]	PBM binding z-score [4]	PBM binding z-score [5]	PBM binding z-score [6]	PBM binding z-score [7]	PBM binding z-score [8]	PBM binding z-score [9]	PBM binding z-score [10]	PBM binding z-score [11]	PBM binding z-score [12]	PBM binding z-score [13]	PBM binding z-score [14]	PBM binding z-score [15]	PBM binding z-score [16]	PBM binding z-score [17]	PBM binding z-score [18]	PBM binding z-score [19]	PBM binding z-score [20]
CAGACTAGGTCACAGAGGTCAAAGTCCGTGCGTA	6.87	6.52	6.79	6.23	1.62	6.22	8.66	7.43	5.05	7.36	7.57	8	2.36	0.704	4.93	6.65	11.5	7.28	2.93	5.07
GATACTGGGTCAGCTAGAGGCCAGAGTATGGAAA	0.906	0.796	-0.487	0.388	-0.812	2.91	3.87	3.8	0.981	2.65	5.49	5.95	0.246	-0.167	1.24	1.15	-0.114	2.03	-0.28	3.26
CCTCGGAGGACAGAAGGTCAGAGCCGTCCGCTTT	1.62	1.72	0.422	1.2	-0.824	1.93	-0.186	0.948	-0.897	0.277	0.172	-0.13	-1.85	-1.98	1.7	1.78	-0.366	2.37	0.4	3.24
CGTCCACGGTCATAGGAGGTCAGTGAAGACAGAT	2.58	4.52	2.1	2.15	-0.643	2.16	0.881	0.977	-0.0793	0.32	0.0707	2.02	-0.535	-1.15	1.73	3.88	0.754	2.6	0.207	3.65
CCTACTAGGCCATCAGGTCATTGATATCAACGTT	2.15	1.63	1.62	2.16	0.844	3.19	3.75	4	2.04	3.5	6.04	5.32	0.857	0.291	1.87	2.04	1.66	2.59	1.47	2.45
AGAACGAGGGCACGCTGAGTTGATGGCAGAGTAG	0.805	0.828	-0.81	0.0668	-1.05	2.22	2.22	1.63	0.228	1.27	4.26	3.81	0.605	-0.669	0.179	1.13	-0.226	0.999	-0.371	2.38
GCTAGCAGGCCATTTGGGACACTCAATGACGGGC	-0.491	-0.668	-0.545	-1.16	-1.04	-0.523	0.681	-0.463	-0.719	-0.835	0.822	0.411	-0.432	-0.76	-1.04	-0.714	-0.736	-0.559	-0.547	-0.00778
AGTCAAAGTTCATCTAGGTAACGCAAGATATGCT	6.85	5.91	4.93	3.61	1.83	4.83	6.39	6.35	3.58	5.58	0.815	4.11	1.46	1.49	3.03	5.12	6.5	3.76	1.42	5.03
ATCTCTAGGTCAAGATAGTTCAGTGAATGCAAAT	3.96	6.31	4.48	3.62	1.93	4.23	4.92	4.63	2.03	3.66	6.08	6.47	1.92	2.11	2.05	5.27	1.48	3.29	1.32	4.26
CAAACTAGGTCACCGGAAGGTCAATGTCCGCATG	5.97	5.52	3.83	4.64	1.09	6.05	9.44	7.81	5.6	7.57	8.58	8.99	1.98	1.35	6.39	5.65	1.15	6.94	1.41	5.25
ATCTCTAGGTAAGGTTCAGTGAAAGATCGATAGA	0.902	1.26	0.551	1.07	1.03	1.4	1.25	2.17	0.962	1.9	1.52	1.27	1.88	0.757	1.1	0.838	0.974	1.21	1.79	1.34
GCTAGGAGGCCATTTGGGTCACTCAATGACGGGC	0.677	0.0368	-0.495	0.118	-0.985	1.73	0.825	0.402	-0.518	0.187	1.91	2.38	-0.861	-0.88	0.287	1.21	1.1	1.04	-0.719	1.95
CCTGCTAGGTCACGGTCAGCTAATCTACAGTATG	4.56	3.65	0.541	2.45	0.134	4.05	4.31	4.17	1.72	3.2	5.34	5.12	1.07	0.203	2.79	2.08	-0.469	3.24	1.67	4.46
